In the supplement of paper PMC4022240:
± gives the standard deviation.

Tests used:
Test in all cases: peptide microarray binding signal (635 nm), min-max normalized on array (fraction of array maximum); higher = stronger binding
[1] = target: T1, HaloTag-ATRX ADD domain (163-292)
T1 chain: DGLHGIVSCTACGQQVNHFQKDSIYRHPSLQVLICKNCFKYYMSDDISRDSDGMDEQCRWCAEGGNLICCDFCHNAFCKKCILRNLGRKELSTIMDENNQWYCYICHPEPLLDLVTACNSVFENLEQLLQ
How it was run: (§1)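 Triplicate spots of histone 13-mer peptide–cellulose conjugates with a Cy3 tracer were printed on nitrocellulose and probed for 1 h at 4°C with biotin-labelled HaloTag reader fusions (10 nM to 1 μM) plus streptavidin-Alexa Fluor 647 or rabbit histone antibodies (1:10,000 to 1:2,000) plus anti-rabbit Alexa 647. An Axon GenePix 4000B read the 635 nm channel. Binding signal is the spot-triplicate mean intensity after min-max scaling within each library.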

[2] = target: HaloTag-ING2 PHD (mouse Ing2 200-280)
How it was run: as §1

[3] = target: anti-H3K4me3 antibody ab8580
How it was run: as §1

[4] = target: anti-H3K9me3 antibody ab8898
How it was run: as §1

[5] = peptide region: H3 30-42, peptide modifications: H3T32ph H3K36me1, binder concentration: 1:2,000 dilution
[6] = peptide region: H3 30-42, peptide modifications: H3T32ph H3K36me1, binder concentration: 1:10,000 dilution
[7] = peptide region: H3 30-42, peptide modifications: H3T32ph H3K36me3, binder concentration: 1:2,000 dilution
[8] = peptide region: H3 30-42, peptide modifications: H3T32ph H3K36me3, binder concentration: 1:10,000 dilution
[9] = peptide region: H3 30-42, peptide modifications: H3T32ph H3K36ac, binder concentration: 1:2,000 dilution
[10] = peptide region: H3 30-42, peptide modifications: H3T32ph H3K36ac, binder concentration: 1:10,000 dilution
[11] = peptide region: H3 50-62, peptide modifications: H3K56ac H3S57ph, binder concentration: 1:2,000 dilution
[12] = peptide region: H3 50-62, peptide modifications: H3K56ac H3S57ph, binder concentration: 1:10,000 dilution
[13] = peptide region: H3 50-62, peptide modifications: H3K56me3, binder concentration: 1:2,000 dilution
[14] = peptide region: H3 50-62, peptide modifications: H3K56me3, binder concentration: 1:10,000 dilution
[15] = peptide region: H3 30-42, peptide modifications: H3K37me2, binder concentration: 1:2,000 dilution
[16] = peptide region: H3 30-42, peptide modifications: H3K37me2, binder concentration: 1:10,000 dilution
[17] = peptide region: H3 50-62, peptide modifications: H3K56me1 H3S57ph, binder concentration: 1:2,000 dilution
[18] = peptide region: H3 50-62, peptide modifications: H3K56me1 H3S57ph, binder concentration: 1:10,000 dilution
[19] = peptide region: H3 30-42, peptide modifications: H3T32ph H3K36me2, binder concentration: 1:2,000 dilution
[20] = peptide region: H3 30-42, peptide modifications: H3T32ph H3K36me2, binder concentration: 1:10,000 dilution
[21] = peptide region: H3 50-62, peptide modifications: H3K56ac, binder concentration: 1:2,000 dilution
[22] = peptide region: H3 50-62, peptide modifications: H3K56ac, binder concentration: 1:10,000 dilution
[23] = peptide region: H3 50-62, peptide modifications: H3K56me2 H3S57ph, binder concentration: 1:2,000 dilution
[24] = peptide region: H3 50-62, peptide modifications: H3K56me2 H3S57ph, binder concentration: 1:10,000 dilution

PATGGVKKPHRYR [H3 30-42 P A Tph G G V Kme K P H R Y R]
peptide microarray binding signal ([1]; peptide region: H3 30-42, peptide modifications: H3T32ph H3K36me1, binder concentration: 50 nM): 0.00552 ± 0.00021 | peptide microarray binding signal ([1]; peptide region: H3 30-42, peptide modifications: H3T32ph H3K36me1, binder concentration: 500 nM): 0.00914 ± 0.00072 | peptide microarray binding signal ([2]; peptide region: H3 30-42, peptide modifications: H3T32ph H3K36me1, binder concentration: 10 nM): 0.00871 ± 0.00013 | peptide microarray binding signal ([2]; peptide region: H3 30-42, peptide modifications: H3T32ph H3K36me1, binder concentration: 100 nM): 0.0167 ± 0.0011 | peptide microarray binding signal [3, 5]: 0.00193 ± 0.00024 | peptide microarray binding signal [3, 6]: 0.00257 ± 0.00014 | peptide microarray binding signal [4, 5]: 0.00118 ± 0.00016 | peptide microarray binding signal [4, 6]: 0.00144 ± 0.00011

PATGGVKKPHRYR [H3 30-42 P A Tph G G V Kme3 K P H R Y R]
peptide microarray binding signal ([1]; peptide region: H3 30-42, peptide modifications: H3T32ph H3K36me3, binder concentration: 50 nM): 0.00426 ± 9.2e-05 | peptide microarray binding signal ([1]; peptide region: H3 30-42, peptide modifications: H3T32ph H3K36me3, binder concentration: 500 nM): 0.00686 ± 0.00012 | peptide microarray binding signal ([2]; peptide region: H3 30-42, peptide modifications: H3T32ph H3K36me3, binder concentration: 10 nM): 0.00925 ± 0.00068 | peptide microarray binding signal ([2]; peptide region: H3 30-42, peptide modifications: H3T32ph H3K36me3, binder concentration: 100 nM): 0.0248 ± 0.0061 | peptide microarray binding signal [3, 7]: 0.0335 ± 0.008 | peptide microarray binding signal [3, 8]: 0.0116 ± 0.0022 | peptide microarray binding signal [4, 7]: 0.0489 ± 0.013 | peptide microarray binding signal [4, 8]: 0.0155 ± 0.0012

PATGGVKKPHRYR [H3 30-42 P A Tph G G V Kac K P H R Y R]
peptide microarray binding signal ([1]; peptide region: H3 30-42, peptide modifications: H3T32ph H3K36ac, binder concentration: 50 nM): 0.00502 ± 0.00015 | peptide microarray binding signal ([1]; peptide region: H3 30-42, peptide modifications: H3T32ph H3K36ac, binder concentration: 500 nM): 0.0116 ± 0.0013 | peptide microarray binding signal ([2]; peptide region: H3 30-42, peptide modifications: H3T32ph H3K36ac, binder concentration: 10 nM): 0.0123 ± 0.00025 | peptide microarray binding signal ([2]; peptide region: H3 30-42, peptide modifications: H3T32ph H3K36ac, binder concentration: 100 nM): 0.023 ± 0.0019 | peptide microarray binding signal [3, 9]: 0.00191 ± 0.00028 | peptide microarray binding signal [3, 10]: 0.00257 ± 0.00023 | peptide microarray binding signal [4, 9]: 0.00193 ± 0.00036 | peptide microarray binding signal [4, 10]: 0.00167 ± 0.00013

EIRRYQKSTELLI [H3 50-62 E I R R Y Q Kac Sph T E L L I]
peptide microarray binding signal ([1]; peptide region: H3 50-62, peptide modifications: H3K56ac H3S57ph, binder concentration: 50 nM): 0.00069 ± 9.4e-06 | peptide microarray binding signal ([1]; peptide region: H3 50-62, peptide modifications: H3K56ac H3S57ph, binder concentration: 500 nM): 0.00119 ± 4e-05 | peptide microarray binding signal ([2]; peptide region: H3 50-62, peptide modifications: H3K56ac H3S57ph, binder concentration: 10 nM): 0.00197 ± 4.2e-05 | peptide microarray binding signal ([2]; peptide region: H3 50-62, peptide modifications: H3K56ac H3S57ph, binder concentration: 100 nM): 0.000567 ± 6.4e-06 | peptide microarray binding signal [3, 11]: 5.66e-05 | peptide microarray binding signal [3, 12]: 0.000399 ± 2.6e-05 | peptide microarray binding signal [4, 11]: 0.000861 ± 5.4e-05 | peptide microarray binding signal [4, 12]: 0.000577 ± 6.2e-06

EIRRYQKSTELLI [H3 50-62 E I R R Y Q Kme3 S T E L L I]
peptide microarray binding signal ([1]; peptide region: H3 50-62, peptide modifications: H3K56me3, binder concentration: 50 nM): 0.00232 ± 0.0002 | peptide microarray binding signal ([1]; peptide region: H3 50-62, peptide modifications: H3K56me3, binder concentration: 500 nM): 0.0019 ± 6e-05 | peptide microarray binding signal ([2]; peptide region: H3 50-62, peptide modifications: H3K56me3, binder concentration: 10 nM): 0.00233 ± 2.7e-05 | peptide microarray binding signal ([2]; peptide region: H3 50-62, peptide modifications: H3K56me3, binder concentration: 100 nM): 0.002268 ± 2.2e-05 | peptide microarray binding signal [3, 13]: 0.00259 ± 0.0002 | peptide microarray binding signal [3, 14]: 0.00108 ± 3.8e-05 | peptide microarray binding signal [4, 13]: 0.0209 ± 0.0092 | peptide microarray binding signal [4, 14]: 0.00986 ± 0.0031

PATGGVKKPHRYR [H3 30-42 P A T G G V K Kme2 P H R Y R]
peptide microarray binding signal ([1]; peptide region: H3 30-42, peptide modifications: H3K37me2, binder concentration: 50 nM): 0.0036 ± 0.00019 | peptide microarray binding signal ([1]; peptide region: H3 30-42, peptide modifications: H3K37me2, binder concentration: 500 nM): 0.00771 ± 0.00019 | peptide microarray binding signal ([2]; peptide region: H3 30-42, peptide modifications: H3K37me2, binder concentration: 10 nM): 0.0121 ± 0.00097 | peptide microarray binding signal ([2]; peptide region: H3 30-42, peptide modifications: H3K37me2, binder concentration: 100 nM): 0.0202 ± 0.002 | peptide microarray binding signal [3, 15]: 0.00302 ± 0.00039 | peptide microarray binding signal [3, 16]: 0.00297 ± 0.00012 | peptide microarray binding signal [4, 15]: 0.00163 ± 0.00014 | peptide microarray binding signal [4, 16]: 0.001441 ± 1.4e-05

EIRRYQKSTELLI [H3 50-62 E I R R Y Q Kme Sph T E L L I]
peptide microarray binding signal ([1]; peptide region: H3 50-62, peptide modifications: H3K56me1 H3S57ph, binder concentration: 50 nM): 0.00125 ± 3.7e-05 | peptide microarray binding signal ([1]; peptide region: H3 50-62, peptide modifications: H3K56me1 H3S57ph, binder concentration: 500 nM): 0.00143 ± 2.3e-05 | peptide microarray binding signal ([2]; peptide region: H3 50-62, peptide modifications: H3K56me1 H3S57ph, binder concentration: 10 nM): 0.00209 ± 2.4e-05 | peptide microarray binding signal ([2]; peptide region: H3 50-62, peptide modifications: H3K56me1 H3S57ph, binder concentration: 100 nM): 0.00085 ± 2.5e-05 | peptide microarray binding signal [3, 17]: 0.000264 ± 7.4e-06 | peptide microarray binding signal [3, 18]: 0.000342 ± 3.8e-06 | peptide microarray binding signal [4, 17]: 0.000861 ± 8.7e-05 | peptide microarray binding signal [4, 18]: 0.000519 ± 5.6e-06

PATGGVKKPHRYR [H3 30-42 P A Tph G G V Kme2 K P H R Y R]
peptide microarray binding signal ([1]; peptide region: H3 30-42, peptide modifications: H3T32ph H3K36me2, binder concentration: 50 nM): 0.00313 ± 0.0002 | peptide microarray binding signal ([1]; peptide region: H3 30-42, peptide modifications: H3T32ph H3K36me2, binder concentration: 500 nM): 0.00695 ± 0.00032 | peptide microarray binding signal ([2]; peptide region: H3 30-42, peptide modifications: H3T32ph H3K36me2, binder concentration: 10 nM): 0.0113 ± 0.00095 | peptide microarray binding signal ([2]; peptide region: H3 30-42, peptide modifications: H3T32ph H3K36me2, binder concentration: 100 nM): 0.0184 ± 0.00072 | peptide microarray binding signal [3, 19]: 0.00266 ± 8.2e-05 | peptide microarray binding signal [3, 20]: 0.00262 ± 0.00017 | peptide microarray binding signal [4, 19]: 0.00142 ± 7.1e-05 | peptide microarray binding signal [4, 20]: 0.00127 ± 1.3e-05

EIRRYQKSTELLI [H3 50-62 E I R R Y Q Kac S T E L L I]
peptide microarray binding signal ([1]; peptide region: H3 50-62, peptide modifications: H3K56ac, binder concentration: 50 nM): 0.0121 ± 0.00021 | peptide microarray binding signal ([1]; peptide region: H3 50-62, peptide modifications: H3K56ac, binder concentration: 500 nM): 0.0135 ± 0.0015 | peptide microarray binding signal ([2]; peptide region: H3 50-62, peptide modifications: H3K56ac, binder concentration: 10 nM): 0.00913 ± 0.00065 | peptide microarray binding signal ([2]; peptide region: H3 50-62, peptide modifications: H3K56ac, binder concentration: 100 nM): 0.0108 ± 0.00062 | peptide microarray binding signal [3, 21]: 0.0016 ± 0.00024 | peptide microarray binding signal [3, 22]: 0.00211 ± 0.00015 | peptide microarray binding signal [4, 21]: 0.00222 ± 0.00049 | peptide microarray binding signal [4, 22]: 0.00173 ± 6.6e-05

EIRRYQKSTELLI [H3 50-62 E I R R Y Q Kme2 Sph T E L L I]
peptide microarray binding signal ([1]; peptide region: H3 50-62, peptide modifications: H3K56me2 H3S57ph, binder concentration: 50 nM): 0.00113 ± 1.5e-05 | peptide microarray binding signal ([1]; peptide region: H3 50-62, peptide modifications: H3K56me2 H3S57ph, binder concentration: 500 nM): 0.00124 ± 2.3e-05 | peptide microarray binding signal ([2]; peptide region: H3 50-62, peptide modifications: H3K56me2 H3S57ph, binder concentration: 10 nM): 0.00269 ± 0.00012 | peptide microarray binding signal ([2]; peptide region: H3 50-62, peptide modifications: H3K56me2 H3S57ph, binder concentration: 100 nM): 0.00128 ± 1.3e-05 | peptide microarray binding signal [3, 23]: 0.000378 ± 3.9e-06 | peptide microarray binding signal [3, 24]: 0.000342 ± 3.8e-06 | peptide microarray binding signal [4, 23]: 0.000725 ± 3.3e-05 | peptide microarray binding signal [4, 24]: 0.000634 ± 1.2e-05
